# From the supplement of paper PMC10338343
# ± gives the standard deviation.
# What was measured:
# [1] = system: MILI (PIWIL2) piRISC loaded with L1MC piRNA (26 nt); assay: pre-steady-state target cleavage rate (min^-1); guide: L1MC piRNA 5'p-UAACUAAAUACUAUGCAAGCUGUAGG; higher = faster piRNA-guided slicing of the target;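 further: 1 nM active piRISC with 0.1 nM target library at 33 °C single turnover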
# Method in brief: (§1)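 The pre-steady-state cleavage rate was derived from a burst-and-steady-state fit of Cleave-'n-Seq data. For these assays, 1 nM active affinity-purified piRISC loaded with a single synthetic guide was mixed with […] a transcribed, DNA-blocked target RNA library in HEPES–potassium acetate buffer at 33 °C, with or without 500 nM GTSF1 partner protein, for 0–8 or 0–960 min. Sequencing counts of uncleaved targets were normalised to depth and to weakly complementary targets, and k3 was capped at 0.0001 min^-1 after three trials were pooled.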
# [2] = system: EfPiwi piRISC loaded with L1MC piRNA (26 nt); assay: pre-steady-state target cleavage rate (min^-1); auxiliary factor: 500 nM Ephydatia muelleri Gtsf1; guide: L1MC piRNA 5'p-UAACUAAAUACUAUGCAAGCUGUAGG; MIWI and MILI are mouse PIWI proteins and EfPiwi is from a freshwater sponge; tags in brackets are library labels; higher = faster piRNA-guided slicing of the target
# Method in brief: as §1
# [3] = auxiliary factor: 500 nM mouse GTSF1
Sequence,"pre-steady-state target cleavage rate [1, 3]",pre-steady-state target cleavage rate [2],pre-steady-state target cleavage rate ([1]; auxiliary factor: none (no GTSF1))
UCCUGGAACACCUAGCAUAGUAUUUAGUUA,0.229 ± 0.032,0.00601 ± 0.0036,
UCCUGGUUGUGCUUGCAUAGUAUUUAGAAA,0.0381 ± 0.013,0.00415 ± 0.0022,
UCCUCCUACAGCUUGCAUAGUAUUUACUAA,0.114 ± 0.027,0.00569 ± 0.003,
UCCUGGAUGUCGAACCAUAGUAUUUAGUCA,,< 0.0001,< 0.0001
UCCUGCUACAGCAUGCAUAGUAUUUACUUA,0.261 ± 0.041,0.0037 ± 0.0024,
UCCUGGAACAGCUUGCAUAGAAUUUAGAUA,0.0527 ± 0.018,0.00187 ± 0.0015,
UCCUGCUACAGCUUGCAUAGUAUUAUGAAA,0.0843 ± 0.025,0.00355 ± 0.0023,
UCCUGCUACUGCUUGCAUAGUAUUUAGAUA,0.0911 ± 0.022,0.00383 ± 0.0018,
UCCUGCUACAGCUUGCAUAGUAUUUAGGUA,0.143 ± 0.034,0.00342 ± 0.0016,
UCCUGGAUGAGCUAGCAUAGUAUUUUGUUA,0.159 ± 0.036,0.00327 ± 0.003,
UCCUGGAACAGCUAGCAUACUAUUUAGUUA,0.0692 ± 0.011,0.0045 ± 0.0019,
UCCUCCUACAGCUUGCAUUGUAUUAAGUUA,0.132 ± 0.023,0.00681 ± 0.0032,
UCCUGCUACAGCUUGCAAAGUAUUUACAAA,0.0731 ± 0.018,0.00394 ± 0.0025,
UCCUCCUACAGCUUGCAUAGUUAAUAGAAA,0.00946 ± 0.0043,0.00366 ± 0.0031,
UCCUGGUACUGCUUGCAUAGUAUUUAGAUA,0.0302 ± 0.014,0.00378 ± 0.0019,
UCCUGGAACUGCUUGCAUAGUAUUUAGAUA,0.123 ± 0.023,0.00297 ± 0.002,
UCCUGCUACAGCUUGCAUUGUAUUUACAAA,0.0245 ± 0.01,0.00313 ± 0.0028,
UCCUCCUACACCUUGCAUAGUAUUUUGUUA,0.101 ± 0.026,0.00451 ± 0.0027,
UCCUGCUAGAGCUUGCAUACUAUUUAGUUA,0.0842 ± 0.018,0.00515 ± 0.0018,
UCCUGGAACAGCUUGCUUAGUAUUAAGUUA,0.179 ± 0.026,0.00237 ± 0.002,
UCCUGGAACUGCUUCCAUAGUAUUUAGUUA,0.074 ± 0.022,0.00266 ± 0.0013,
UCCUGCUACAGCUUGCAUAGAAAUUAGUUA,0.059 ± 0.015,0.0026 ± 0.0021,
UCCUGGAUCAGGUUGCAUAGUAUUUAGAUA,0.1 ± 0.023,0.00381 ± 0.0026,
UCCUCCUAGAGCUUGCAUAGUAUUUAGAUA,0.123 ± 0.025,0.0043 ± 0.0018,
UCCUGGAACAGCUUGCAUAGUAUUAAGUAA,0.0909 ± 0.024,0.00572 ± 0.0023,
UCCUGCUACUGCUUGCAUAGUAUUUAGAAA,0.0315 ± 0.0099,0.00545 ± 0.0023,
UCCUGGAUGUCCUUGCAUAGUAUUAUAGUUA,0.122 ± 0.019,0.00424 ± 0.0041,
UCCUGGAUGAGCUUGCAUAGUAAUUAGAUA,0.0197 ± 0.0088,0.00341 ± 0.0028,

Sequence,"pre-steady-state target cleavage rate [1, 3]",pre-steady-state target cleavage rate [2],pre-steady-state target cleavage rate ([1]; auxiliary factor: none (no GTSF1))
UCCUCCUACAGCUUGCAUAGUAUUUACAAA,0.197 ± 0.04,0.00422 ± 0.003,
UCCUGGAACAGCUUGCAUAGUAUUUAGAAA,0.0838 ± 0.015,0.00395 ± 0.0012,
UCCUGCUACAGCUUGCAUUGUAUUAAGUUA,0.215 ± 0.03,0.00572 ± 0.0028,
UCCUCCUACAGCUUGCAUAGAAUUUAGUAA,0.148 ± 0.035,0.00443 ± 0.0022,
UCCUCCAUGAGCUUGCAUAGUAUUUAGAAA,0.0637 ± 0.016,0.00475 ± 0.0019,
UCCUGGAACAGCUUGCAAAGUAUUUAGAAA,0.166 ± 0.038,0.00418 ± 0.002,
UCCUGGAAGAGCUUGCAUAGUAUUUAGAAA,0.109 ± 0.025,0.00533 ± 0.002,
UCCUGCUACAGCUUGGAUAGAAUUUAGUUA,0.0646 ± 0.014,0.0053 ± 0.0018,
UCCUGGAACAGCUUGCAUAGUAUUUAGAUA,0.137 ± 0.025,0.00437 ± 0.0016,
UCCUCCUACAGCUUGCAUAGUAAAAACAAA,0.0836 ± 0.022,0.00389 ± 0.0036,
UCCUGGUACAGCUUGCACUAGUAUUUAGUUA,0.109 ± 0.027,0.00323 ± 0.0029,
UCCUCCUACAGCUUGCAUUGUAUUUACAAA,0.0269 ± 0.0098,0.00314 ± 0.003,
UCCUGCUAGAGCUUGCAUAGUAUUUAGAUA,0.117 ± 0.015,0.00536 ± 0.0018,
UCCUGGAAGUCCUUGCAUAGUAUUUAGUAA,0.122 ± 0.021,0.00346 ± 0.0028,
UCCUCCUACAGCUUGCAAUCUAUUUAGUUA,0.0266 ± 0.0058,0.00376 ± 0.0036,
UCCUGCUACAGCUUGCAUAGUAUUUAGAUA,0.15 ± 0.029,0.00539 ± 0.0023,
UCCUCCUACAGCUUGCUUAGUAUUUACAAA,0.0922 ± 0.021,0.00329 ± 0.003,
UCCUCCUACACCUUGCAUAGUAUUUACUUA,0.128 ± 0.038,0.00326 ± 0.0032,
UCCUGCUACAGCUUGCAUAGUAUUAUCUAA,0.0551 ± 0.014,0.00395 ± 0.0027,
UCCUGGAACAGCUUGCAUAGUAUUUCGUUA,0.0829 ± 0.02,0.0025 ± 0.0013,
UCCUGCUUCAGCUUGCAUAGUAUUUACAAA,0.212 ± 0.047,0.00462 ± 0.0025,
UCCUGCUACAGCUUGCAUAUAUUUAGUUA,0.046 ± 0.011,0.00528 ± 0.0031,
UCCUGGUACAGCUUGCAUAGUAUAAAGUAA,0.0705 ± 0.02,0.00243 ± 0.0022,
UCCUGCUACAGCUUGCAUAGUUAAUAGUUA,0.0263 ± 0.0097,0.00347 ± 0.0032,
UCCUGGAACAGCUUGCAUAGUAUUUAGAUUA,0.0966 ± 0.023,0.00539 ± 0.002,
UCCUGGAUGUCCUUGCAUAGUAUUUAAUUA,0.0833 ± 0.017,0.00439 ± 0.003,
UCCUGCUAGAGCUUGCAUAGUUUUUAGUUA,0.0598 ± 0.012,0.00419 ± 0.0013,
